Laboratory results published in PubChem BioAssay AID1851 (National Center for Advancing Translational Sciences (NCATS), 2009).
Several values for one entry are separate records, joined by “and”; a condition that tells them apart may be missing. Equal values may be shown once. Out of some 16,000 compounds screened, about 5,700 (36%) were called active. Another 24% or so got no clear call; they are omitted. The list shows a part of the results. Values without a mark were called inactive. The call rests on the fitted dose curve; in most records, active means well fitted curve in the direction sought with a large enough effect; inconclusive means small, poorly fitted or top-dose-only effect, or effect the other way; inactive means no such curve, though single readings can be large or run the other way.

Each molecule was assayed against Cytochrome P450 1A2 (Homo sapiens) (UniProt P05177) (assay: Cytochrome panel assay with activity outcomes). Settings: recombinant CYP, pro-luciferin dealkylation, luminescence, p450-cyp1a2; series mostly up to 57.1 µM.
On the % scale 0 is the no-effect control and ±100 the full control effect.

Chain of Cytochrome P450 1A2 (Homo sapiens) (P05177 whole entry, looked up): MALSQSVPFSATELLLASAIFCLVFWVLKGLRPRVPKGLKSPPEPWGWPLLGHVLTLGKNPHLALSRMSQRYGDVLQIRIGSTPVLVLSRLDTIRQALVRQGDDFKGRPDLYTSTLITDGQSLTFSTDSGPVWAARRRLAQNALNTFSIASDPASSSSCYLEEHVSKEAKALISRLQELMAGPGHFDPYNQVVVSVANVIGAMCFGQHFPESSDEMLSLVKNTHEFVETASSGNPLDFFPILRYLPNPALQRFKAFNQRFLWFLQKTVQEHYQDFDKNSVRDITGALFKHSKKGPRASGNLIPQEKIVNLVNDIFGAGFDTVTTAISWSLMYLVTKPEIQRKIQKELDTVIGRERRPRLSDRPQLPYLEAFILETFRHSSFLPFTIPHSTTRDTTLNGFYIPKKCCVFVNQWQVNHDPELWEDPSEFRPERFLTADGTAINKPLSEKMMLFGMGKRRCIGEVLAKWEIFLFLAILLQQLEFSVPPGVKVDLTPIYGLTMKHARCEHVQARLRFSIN

Q: For OC(CCN1CCCCC1)(c1ccccc1)c1ccccc1, which activity, negative = inhibition is on record?
A: -0.0902% [at 25.6 µM]

Q: Which activity, negative = inhibition does the source give for CC(=O)OC[C@H]1O[C@@H](O/N=C(\C)CCC(=O)OC[C@@H]2O[C@H](C#Cc3ccccc3)C=C[C@@H]2Oc2ccc(C)cc2)[C@H](OC(C)=O)[C@@H](OC(C)=O)[C@H]1OC(C)=O here?
A: -5.25% [at 11.4 µM]

Q: O=C(c1ccccc1)N1CCSC1=S was tested. Which AC50 did it give?
A: 14.1 µM (active)

Q: With CCN(c1ccccc1)S(=O)(=O)c1ccc(NC(=S)NC(=O)c2ccc(Br)o2)cc1 as the molecule, how does the AC50 read?
A: inactive

Q: How did the AC50 turn out when CN(C)c1ccc(-c2cc(NCc3cccnc3)ncn2)cc1 was run?
A: 0.398 µM (active)

Q: How did the AC50 turn out when CC(CC(=O)O)CC(=O)Nc1ccc(S(N)(=O)=O)cc1 (configuration not stated) was run?
A: inactive

Q: O=C(O)c1cc2ccccc2c(Cc2cc3ccccc3c(C(=O)O)c2O)c1O (tested in a mixture with another compound) was tested. Which activity, negative = inhibition did it give?
A: -10.6% [at 25.6 µM]

Q: Which AC50 does the source give for C=CCOc1ccc(CNC(C)(C)CO)cc1OCC here?
A: inactive

Q: How did the AC50 turn out when Cc1nc2cc(NC(=O)CSc3nc4c(C)cccc4cc3C#N)ccc2s1 was run?
A: 2.82 µM (active)

Q: How did the AC50 turn out when N[C@@H](CO)C(=O)O was run?
A: inactive

Q: For CCOC(=O)C1=C(N)Oc2ccc(Br)cc2[C@@H]1[C@@H](C#N)C(=O)OCC, which AC50 is on record?
A: 0.251 µM (active)

Q: Which AC50 does the source give for O=C(OCC(=O)c1ccc([N+](=O)[O-])cc1)/C(=C\c1ccc(Cl)cc1)NC(=O)c1ccccc1 here?
A: 12.6 µM (active)

Q: CN(C)c1ncc2nc(-c3cc(F)cc(F)c3)c(=O)n(CCc3ccccc3)c2n1 was tested. Which AC50 did it give?
A: inactive

Q: With Cc1cc2ncn(/N=C/c3ccc([N+](=O)[O-])o3)c2cc1C as the molecule, how does the AC50 read?
A: 10 µM (active)

Q: For Cc1ccc(C(=O)C2CCNCC2)cc1, which AC50 is on record?
A: inactive

Q: Which AC50 does the source give for Nc1ccc(O)c(C(=O)O)c1 here?
A: inactive

Q: For CNc1oc(-c2ccc(Cl)cc2)nc1C#N, which AC50 is on record?
A: 1.78 µM (active)

Q: For COC(=O)C1=C(C)Nc2ncnn2C1c1cccnc1 (configuration not stated), which AC50 is on record?
A: inactive

Q: Which activity, negative = inhibition does the source give for O=C(O)/C(=C\c1ccccc1)c1ccccc1 here?
A: -20.8% [at 11.4 µM]

Q: Which AC50 does the source give for COc1cc(/C=C(\C#N)C(=O)NCC2CCCO2)c([N+](=O)[O-])cc1OC (configuration not stated) here?
A: 4.47 µM (active)

Q: CC[N+](CC)(CC)CCOc1cccc(OCC[N+](CC)(CC)CC)c1OCC[N+](CC)(CC)CC was tested. Which AC50 did it give?
A: inactive

Q: How did the AC50 turn out when COC(=O)\C(C(C)=O)=C(/C=C/C=C/C=C/N(C)C)N(C)C was run?
A: inactive

Q: With COCCNc1ncnc2ccc(-c3cccc(NS(C)(=O)=O)c3)cc12 as the molecule, how does the AC50 read?
A: 0.794 µM (active)

Q: How did the AC50 turn out when COC(=O)NCC(c1cccnc1)N1CCN(c2ccccc2OC)CC1 (configuration not stated) was run?
A: inactive

Q: For C[C@H]1C[C@H]2[C@H]3CCC4=CC(=O)C=C[C@@]4(C)[C@]3(F)[C@H](O)C[C@]2(C)[C@@]1(O)C(=O)COP(=O)(O)O, which activity, negative = inhibition is on record?
A: 2.48% [at 11.4 µM]

Q: Which AC50 does the source give for Cc1cc(C)n(-c2nnc(C)n2/N=C/c2ccccc2OCc2ccccc2Cl)n1 here?
A: 2 µM (active)

Q: How did the AC50 turn out when COc1ccc(CN(C(=O)Cc2cccs2)C(C(=O)NC2CCCC2)c2ccncc2)cc1 (configuration not stated) was run?
A: inactive

Q: How did the AC50 turn out when COC(=O)/C(=C\C(=O)c1ccccc1)Nc1cccc(C(F)(F)F)c1 was run?
A: 2.24 µM (active)

Q: For Cc1ccc(S(=O)(=O)N[C@@H](CCc2ccccc2)CC(=O)C(C)(C)C)cc1, which activity, negative = inhibition is on record?
A: 2.3% [at 11.4 µM]

Q: How did the AC50 turn out when O=C(CCCn1c(=S)[nH]c2ccc(Br)cc2c1=O)NCC1CCCO1 (configuration not stated) was run?
A: 4.47 µM (active)

Q: With Cc1nc(C(=O)Nc2ccc(Cl)cc2Cl)nn1-c1cc(OC(C)C)c(Cl)cc1Cl as the molecule, how does the AC50 read?
A: inactive

Q: Which AC50 does the source give for CCN1C(=O)C=CC1=O here?
A: inactive

Q: For Cc1cccc(CNc2ccnc(-c3cccnc3)n2)c1, which AC50 is on record?
A: 0.126 µM (active)

Q: Which AC50 does the source give for CCOC(=O)c1c(C)oc2c1c(C=NC1CCS(=O)(=O)C1)c(O)c1ccccc12 (configuration not stated) here?
A: 1.26 µM (active)

Q: With CC(C)(C)NS(=O)(=O)c1ccc(NC(=O)NC2CCCCC2)cc1 as the molecule, how does the AC50 read?
A: inactive

Q: With COC(=O)[C@@]1(Cc2ccc(F)cc2)[C@H]2c3cc(C(=O)N(C)C)n(Cc4ccc(C)c(F)c4F)c3C[C@H]2CN1C(=O)c1ccccc1 as the molecule, how does the AC50 read?
A: inactive

Q: C[C@@H]1/C=C\CC(=O)OC[C@H]2O[C@@H](C=C[C@@H]2O)[C@H](C)/C=C\CC(=O)OC[C@H]2O[C@H]1C=C[C@@H]2O was tested. Which activity, negative = inhibition did it give?
A: 7.11% [at 11.4 µM]

Q: With C/C=C1\C(=O)C[C@@H]2[C@@H]3CCC4=CC(=O)CC[C@@]4(C)[C@H]3CC[C@@]12C as the molecule, how does the AC50 read?
A: inactive

Q: With COc1ccc(CNc2ncnc3ccc(-c4ccoc4)cc23)c(OC)c1 as the molecule, how does the AC50 read?
A: 1.58 µM (active)

Q: With O=C(O)[C@@H]1CCCNC1 as the molecule, how does the AC50 read?
A: inactive

Q: Which AC50 does the source give for COc1ccc(OC)c(NC(=O)c2cc3n(n2)C(C(F)(F)F)CC(c2ccc4c(c2)OCO4)N3)c1 (configuration not stated) here?
A: 0.316 µM (active)

Q: Brc1ccc2ncnc(Nc3cccc4ccccc34)c2c1 was tested. Which AC50 did it give?
A: 1.58 µM (active)

Q: Which AC50 does the source give for CCCCCCCCCCCCCCCCCCNC(=O)OC[C@@H](COP(=O)([O-])OCC[n+]1ccsc1)OC here?
A: inactive

Q: For COc1ccccc1CCn1c(=O)c(-c2cccs2)nc2cncnc21, which AC50 is on record?
A: 2 µM (active)

Q: With COc1cccc2cc(C(=O)CC3(O)C(=O)N(Cc4ccccc4)c4ccccc43)c(=O)oc12 (configuration not stated) as the molecule, how does the AC50 read?
A: 15.8 µM (active)

Q: Which AC50 does the source give for COc1ccc(CNC(=O)Nc2cccs2)cc1OC here?
A: 12.6 µM (active)

Q: c1ccc(Cc2nnc(Sc3ccccc3)c3ccccc23)cc1 was tested. Which AC50 did it give?
A: 17.8 µM (active)

Q: Which AC50 does the source give for COc1ccc(C(=O)/C=C(/C)N(C)C)cc1 here?
A: 3.55 µM (active)

Q: Which AC50 does the source give for O=C(CCCNS(=O)(=O)c1cccc2nsnc12)NCCc1ccccc1 here?
A: 25.1 µM (active)

Q: For O=S(=O)(c1ccccc1)N1CCC2(CCN(Cc3ccncc3)CC2)CC1, which AC50 is on record?
A: inactive

Q: How did the AC50 turn out when COc1ccc(-n2c(=O)c(C)nc3cnc(OC)nc32)cc1 was run?
A: inactive

Q: How did the AC50 turn out when NCCCCN was run?
A: inactive

Q: With COC(=O)C/C=C1\c2ccccc2[C@H](OC)[C@H]1C as the molecule, how does the activity, negative = inhibition read?
A: -6.47% [at 11.4 µM]

Q: CCNc1ccc(Br)cc(C(=O)/C=C/c2ccc3c(c2)OCO3)c1=O was tested. Which AC50 did it give?
A: 22.4 µM (active)

Q: Which AC50 does the source give for COc1ccc(NC(=O)COc2ccc(CNCCCN3CCOCC3)cc2OC)cc1 here?
A: inactive

Q: For O=C(c1cc(C(F)(F)F)cc(C(F)(F)F)c1)N1CCC[C@@]2(CCN(Cc3ccncc3)C2)C1, which AC50 is on record?
A: 12.6 µM (active)

Q: Which activity, negative = inhibition does the source give for O=C1[C@H]2[C@H]3[C@H](O)[C@H](O)C/C(=N/OC[C@@H](O)COCc4ccco4)[C@@H]3CC[C@@H]2C(=O)N1C[C@@H]1CCCO1 here?
A: 6.9% [at 11.4 µM]

Q: CN(C)C(=O)c1ccc(-c2nccc(N(C)Cc3ccco3)n2)cc1 was tested. Which AC50 did it give?
A: 12.6 µM (active)

Q: Which AC50 does the source give for COc1ccccc1/C=C/C=N/N1CCN(Cc2cccc3ccccc23)CC1 here?
A: 7.08 µM (active)

Q: How did the activity, negative = inhibition turn out when COc1ccc2[nH]c3cc4c(=O)c5cc(OC)ccc5[nH]c4cc3c(=O)c2c1 was run?
A: -6.02% [at 2.29 µM]

Q: For CCC[C@H]1C[C@H](C(=O)N[C@H]([C@@H]2O[C@H](SC)[C@@H](O)[C@H](O)[C@@H]2O)[C@H](C)O)N(C)C1, which activity, negative = inhibition is on record?
A: -2.92% [at 25.6 µM]

Q: Which AC50 does the source give for Cc1cccc(NC(=O)CCSc2nc(C)cc(C)n2)c1 here?
A: 14.1 µM (active)

Q: With CCC[C@@H]1O[C@@H]2C[C@@H]3[C@H]4CCC5=CC(=O)C=C[C@@]5(C)[C@H]4[C@H](O)C[C@@]3(C)[C@@]2(C(=O)CO)O1 as the molecule, how does the activity, negative = inhibition read?
A: -1.55% [at 25.6 µM]

Q: With CC1CN(C(NC(=O)C(C)(C)C)C(Cl)(Cl)Cl)CC(C)O1 (configuration not stated) as the molecule, how does the AC50 read?
A: inactive

Q: Cc1ccccc1-c1cncnc1Nc1ccccc1 was tested. Which AC50 did it give?
A: 15.8 µM (active)

Q: CN(C)c1ncc2nc(-c3cccs3)c(=O)n(-c3ccccc3)c2n1 was tested. Which AC50 did it give?
A: 31.6 µM (active)

Q: With CO[C@H]1COC(=O)[C@H](C)NC(=O)C/C=C\[C@@H](C)[C@@H](NS(=O)(=O)c2ccc(C)cc2)COC(=O)C/C=C\[C@@H]1C as the molecule, how does the activity, negative = inhibition read?
A: -0.0135% [at 11.4 µM]

Q: With Cc1cc(=O)[nH]c2c1c(C)nn2C1CCOC(C)(C)C1 (configuration not stated) as the molecule, how does the AC50 read?
A: inactive

Q: How did the activity, negative = inhibition turn out when CCN1C(=O)[C@H]2[C@H]3[C@H](O)[C@H](O)C/C(=N/O[C@@H]4O[C@H](COC(C)=O)[C@@H](OC(C)=O)[C@H](OC(C)=O)[C@H]4OC(C)=O)[C@@H]3CC[C@@H]2C1=O was run?
A: -2.53% [at 11.4 µM]

Q: With COC(Cc1nnc(SC)n1-c1ccc(Cl)cc1)OC as the molecule, how does the AC50 read?
A: inactive

Q: For Clc1ccc2oc(-c3cccnc3)nc2c1, which AC50 is on record?
A: 1.41 µM (active)

Q: With CN(C)S(=O)(=O)Nc1ccccn1 as the molecule, how does the activity, negative = inhibition read?
A: -5.82% [at 11.4 µM]

Q: With COC(=O)[C@@H]1CC[C@H](C)[C@@H](c2ccc(C)cc2)N1C(=O)c1ccc(/C=N\O[C@@H](C)CN2CCCc3nc(C)c(C)cc32)cc1 as the molecule, how does the activity, negative = inhibition read?
A: -8.09% [at 11.4 µM]

Q: With OCCN1CCN(c2nc(N3CCCCC3)nc(N3CCCCC3)n2)CC1 as the molecule, how does the AC50 read?
A: inactive

Q: CN=C(NC#N)NCCSC[C@H]1N=CN=C1C was tested. Which activity, negative = inhibition did it give?
A: -10.2% [at 25.6 µM]

Q: Cc1ccc2[nH]c3c(c2c1)CN(C(=O)CN1c2ccc(F)cc2CCC1C)CC3 (configuration not stated) was tested. Which AC50 did it give?
A: 5.62 µM (active)

Q: Which AC50 does the source give for CN(C)C(=O)c1ccc(-c2nc(Nc3ccccc3)c3ccccc3n2)cc1 here?
A: 0.398 µM (active)

Q: O=C(CNc1cccc(Cl)c1)c1ccc(Cl)cc1 was tested. Which AC50 did it give?
A: 3.16 µM (active)

Q: COCc1nnc(NC(=O)CSc2ccc(C)cc2)s1 was tested. Which AC50 did it give?
A: 12.6 µM (active)

Q: With O=C(O)CCC(O)=C1S(=O)(=O)OCCOS1(=O)=O as the molecule, how does the activity, negative = inhibition read?
A: -21.5% [at 11.4 µM]

Q: C[C@@H](c1ccccc1)N1C(=O)[C@H]2[C@@H]3[C@H](O)[C@H](O)CC(=O)[C@H]3CC[C@H]2C1=O was tested. Which activity, negative = inhibition did it give?
A: 6.67% [at 11.4 µM] and -2.18% [at 11.4 µM]

Q: For O=C(c1cnccn1)N1CCC2(CC1)CCN(c1ncccn1)CC2, which AC50 is on record?
A: inactive

Q: With Cc1noc(C)c1C(=O)N1CCC2(CCCN(C(c3ccccc3)c3ccccc3)C2)CC1 as the molecule, how does the AC50 read?
A: inactive

Q: With C/C(CCC(=O)OC[C@@H]1O[C@H](C#Cc2ccccc2)C=C[C@@H]1Oc1ccc(C)cc1)=N/OC[C@@H](O)COCc1ccco1 as the molecule, how does the activity, negative = inhibition read?
A: -4.08% [at 11.4 µM]

Q: Which activity, negative = inhibition does the source give for O=C(O)c1cc(C(=O)O)nc(C(=O)O)c1 here?
A: -9.81% [at 11.4 µM]

Q: With COc1ccccc1CN1CCCC2(CCN(S(C)(=O)=O)CC2)C1 as the molecule, how does the AC50 read?
A: inactive

Q: For CCN(CC)CCOC(=O)c1cc(Cl)c(N)cc1OC, which AC50 is on record?
A: 12.6 µM (active)
